# ALOX15 inhib: inhibitors of human 15-lipoxygenase (ALOX15). purified 15hLO-1, xylenol orange hydroperoxide absorbance. Potency, µM (top dose mostly 57.1 µM), for inactives: at the highest dose activity change, negative = inhibition, usual class: inhibitors. hit rate 1.4% among 74,000. AID 887; also: % is scaled to controls: 0 for no effect and ±100 for the full control effect; nearly all actives have a fitted effect of over 55% in size
# Target sequence (P16050 whole entry, looked up): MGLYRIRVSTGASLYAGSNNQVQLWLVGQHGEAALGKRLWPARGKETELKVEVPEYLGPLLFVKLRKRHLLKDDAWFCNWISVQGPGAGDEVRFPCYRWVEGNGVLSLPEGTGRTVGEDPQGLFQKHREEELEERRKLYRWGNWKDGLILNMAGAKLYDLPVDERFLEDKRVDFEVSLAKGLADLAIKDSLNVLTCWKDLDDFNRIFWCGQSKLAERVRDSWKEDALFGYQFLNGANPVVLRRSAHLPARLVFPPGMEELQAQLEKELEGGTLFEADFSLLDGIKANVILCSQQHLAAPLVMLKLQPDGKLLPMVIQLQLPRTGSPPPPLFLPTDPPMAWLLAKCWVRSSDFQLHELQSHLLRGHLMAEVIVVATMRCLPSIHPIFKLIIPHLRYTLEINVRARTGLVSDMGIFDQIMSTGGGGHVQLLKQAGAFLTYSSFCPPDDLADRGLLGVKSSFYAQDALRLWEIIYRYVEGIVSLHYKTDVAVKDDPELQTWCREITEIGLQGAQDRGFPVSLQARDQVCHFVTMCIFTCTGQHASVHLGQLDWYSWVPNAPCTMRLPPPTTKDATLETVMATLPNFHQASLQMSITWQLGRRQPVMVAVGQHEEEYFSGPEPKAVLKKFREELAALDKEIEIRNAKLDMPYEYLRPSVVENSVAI
#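 Compounds were preincubated 15 min at room temperature with 40 nM purified human enzyme (25 mM Hepes pH 7.5, 0.01% Triton X-100); 50 uM arachidonic acid reacted 6 min. Fe-xylenol orange detection, 30 min, absorbance ratio 573/405 nm.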
# HEK293 cAMP ctrl: parental HEK293 cAMP activation (counter-screen). parental HEK293 CNG cAMP sensor, membrane potential fluorescence. Potency, µM (titrated, usually from 57.1 µM), inactives show top-dose activation, hits mostly activators. hit rate 2.5% among 73,000; also: % of control where 0% means no effect; nearly all actives have a fitted effect of over 55% in size
#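 Counterscreen for endogenous-receptor signalling: CNG-channel HEK 293 cells report cAMP rise by membrane depolarization. After 60 min dye equilibration with 100 uM RO 20-1724, compounds incubated 30 min before bottom-read fluorescence at 590 nm.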
# Tau filament bind: tau filament binding; Potency, µM (series often up to 57.1 µM), for the others: at the top dose activity change, negative = inhibition; hit rate 2% among 71,000; P10636; recombinant tau filaments, thioflavin S fluorescence, 15 h; filaments grown with octadecylsulfate alongside compound;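 also: % is scaled to controls: 0 for no effect and ±100 for the full control effect; actives lower thioflavin S fluorescence by blocking filaments or displacing dye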
#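 Assay mix: 1 uM His-tagged tau, 30 uM sodium octadecylsulfate, thioflavine S dye in HEPES/NaCl/DTT buffer. Compound is added prior to the inducer. Fluorescence after 15 h at 37 C.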
# TSHR agonist: activates the human thyroid stimulating hormone receptor; hit rate 0.48% among 73,000; AID 926; P16473; HEK293-CNG-TSHR cells (CNG channel as cAMP sensor), membrane potential dye, cAMP; Potency, µM (highest dose often 57.1 µM), inactives show at the top dose activation, actives largely listed as activators; active = well fitted activation curve with a large enough effect in the main read-out, with a control signal flat, not every such curve was filed as active; inconclusive = small, poorly fitted or top-dose-only effect, or a change in a side signal; inactive = no such curve, though single readings can be large or run the other way; % of control where 0% means no effect;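 also: the control signal comes from parental cells without the receptor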
#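 HEK 293 cells stably expressing TSHR and a modified CNG channel, with CNG-only parental cells as counterscreen, were preloaded 60 min at room temperature with membrane potential dye containing 100 uM RO 20-1724. Compound exposure was 30 min, and depolarization was read as fluorescence at 590 nm.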
# Bst PK mod: modulators of Bacillus stearothermophilus pyruvate kinase | purified pyruvate kinase, luminescence ATP production; ribose 5-phosphate activator present at AC10 | Potency, µM | hit rate 1.2% among 51,000; in the data active = potency below about 11 µM; inconclusive = mostly about 12 µM to 25 µM;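 the screen sought inhibitors and activators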;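 also: scaled between full activation by ribose 5 phosphate and full inhibition by luteolin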
# FLuc inh: inhibitors of firefly luciferase. purified firefly luciferase, luminescence, 8 min. AID 411. P08659. hit rate 2.2% among 72,000. Potency, µM (titrated, usually from 57.1 µM), without a hit: at the top dose activity change, negative = inhibition, actives largely listed as inhibitors; also: % is scaled to controls: 0 for no effect and ±100 for the full control effect; nearly all actives have a fitted effect of over 40% in size
#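 Titration-based qHTS; buffer 50 mM imidazole pH 7.2, 50 mM KCl, 7 mM MgCl2, 10 uM ATP, 0.01% Tween 20, 0.05% BSA; luciferase/luciferin detector mix added after compound; 8 min, ambient; luminescence.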
# Starred values were filed as active, the others as inactive; i = inactive; ? = inconclusive; . = not tested or not shown; [ ] = another dose, or the depositor's remark. Shown are actives, neighbours in structure and some others; about 7.8% of the full set was active somewhere. Unless noted, calls follow the shape of the dose curve; as a rule, active = well fitted curve in the direction sought with a large enough effect; inconclusive = small, poorly fitted or top-dose-only effect, or another doubt; inactive = no such curve, though single readings can be large; an effect the other way counts as inactive or inconclusive. Potency is read from the fitted curve at half-maximal effect.
SMILES,ALOX15 inhib,HEK293 cAMP ctrl,Tau filament bind,TSHR agonist,Bst PK mod,FLuc inh
CCOc1ccc2nc(N3CCC(C(=O)Nc4nnc(CC)s4)CC3)sc2c1,5%,6%,111%,-10%,.,-6%
CCCN1Cc2cccc(C(=O)Nc3ccc(CN4CCCC4)cc3)c2C1=O,-5%,?,41%,?,>57,20µM*
O=C(NC1CCN(Cc2ccccc2)C1)c1ccc(Cc2nc3ccccc3[nH]2)cc1 (stereo not drawn),-7%,-8%,.,2%,.,.
C=CCNc1ncnc2c1cnn2-c1ccc(OC)cc1,-4%,-8%,.,1%,.,.
Cc1ccc(S(=O)(=O)N[C@H]2COC(=O)C/C=C\[C@@H](C)COC(=O)C/C=C\[C@@H]2C)cc1,2%[11.4 µM],5%[11.4 µM],.,1%[11.4 µM],.,-1%[11.4 µM]
COc1ccc(-n2ccnc2SCC(=O)Nc2ccc(OC)cc2OC)cc1,?,?,-4%,?,>57,0%
COC(=O)[C@@]1(Cc2ccc(F)cc2)[C@H]2c3cc(C(=O)N(C)C)n(Cc4ccc(S(C)(=O)=O)cc4)c3C[C@H]2CN1C(=O)c1ccccc1,.,?,11%,?,.,.
N=c1c(S(=O)(=O)c2ccccc2)cc2c(=O)n3ccccc3nc2n1Cc1ccco1,-19%,-10%,465%,2%,>57,5%
Cc1ccc2cc(CN(Cc3ccco3)C(=O)C3CCCCC3)c(=O)[nH]c2c1C,0%,20µM*,0%,?,>57,3%
O=C1CCCCC1Sc1nnc(Cc2cccs2)n1CCc1ccccc1 (stereo not drawn),-14%,10µM*,-5%,?,>57,0%
Cc1cccc(C)c1OCC(=O)Nn1c(C)nc2ccccc2c1=O,-25%,10%,5%,.,>57,1%
NC(=O)c1sc2nccc(Nc3ccccc3)c2c1N,?,?,-21%,?,i,-14%
COc1ccccc1-c1nnc(SCC(=O)NC2CCCCC2)o1,-3%,2%,4%,7%,.,-2%
CC(C)CC(=O)Nc1ccc2oc(-c3cccnc3)nc2c1,5%[11.4 µM],4%[11.4 µM],12%[11.4 µM],.,.,13µM*
O=C(NCc1ccco1)C1CCN(C(=O)c2cc3sccc3n2Cc2ccc(F)cc2)CC1,-12%,28%,11%,20µM*,>57,1%
CCOC(=O)c1c(C)noc1CP(=O)(c1ccccc1)c1ccccc1,9%,13µM*,3%,?,>57,-1%
CCC(C)(C)n1nnnc1CN(Cc1ccc(Cl)cc1)Cc1ccco1,-11%,10µM*,-1%,?,>57,-1%
Cc1noc(C)c1C(=O)N1CCC[C@@]2(CCN(C(=O)NC(C)C)C2)C1,2%,11%,13%,2%,.,0%[11.4 µM]
CCC(=O)N[C@@H]1Cc2ccccc2[C@@H](c2ccccc2)C1,?,20µM*,?,?,.,2%
COc1nc(Cl)nc(Cl)c1Cl (tested in a mixture with another compound),-3%[11.4 µM],4%[11.4 µM],2%[11.4 µM],-6%[11.4 µM],.,-2%[11.4 µM]
O=C(Nc1cccc(O)c1)c1ccc(Br)cc1,-3%,1%,2%,4%,.,-26%
CCCCn1c(NC(=O)c2ccccc2Cl)c(C#N)c2nc3ccccc3nc21,-15%,4%,120%,-4%,>57,0%
COC(=O)c1cc(OC)c(OC)cc1NC(=O)c1c(-c2ccccc2Cl)noc1C,-16%[11.4 µM],?,281%[11.4 µM],?,.,-6%
CCSC1=NC(=O)/C(=C2/C=Cc3ccccc3N2CC)S1,-15%,-19%,4µM*,-46%,.,-6%
CCC(C)NC(=O)C1CCCN(S(=O)(=O)c2ccc(-n3cnnn3)cc2)C1 (stereo not drawn),7%,4%,-3%,10%,>57,0%
SMILES,ALOX15 inhib,HEK293 cAMP ctrl,Tau filament bind,TSHR agonist,Bst PK mod,FLuc inh
C[C@@H](C(=O)O)c1ccc(C(=O)c2cccs2)cc1,5%[25.6 µM],1%[25.6 µM],5%[25.6 µM],-4%[25.6 µM],.,3%[25.5 µM]
CC(=O)NC12CC3CC(C1)CC(C(=O)OCC(=O)Nc1ncc(Cl)c(C)c1Cl)(C3)C2,-8%,-3%,-22%,10%,>57,2%
O=c1cc(-c2ccccc2)oc2c(O)c(O)ccc12,5µM*,.,.,.,.,.
CC(=O)c1ccc(NC(=O)c2ccn[nH]2)cc1,?,1%,-6%,-2%,.,25µM*
COc1cccc(-c2nnc(SCC(=O)OC(C)C)n2Cc2ccco2)c1,12%,16µM*,-8%,?,>57,1%
O=C(CCn1nc(-c2ccccc2)c2ccccc2c1=O)N1CCN(c2ccccc2)CC1,-9%,25µM*,19%,?,>57,0%
CCOc1ccc(NS(=O)(=O)c2ccc3[nH]cc(C(=O)NC(C)CC)c(=O)c3c2)cc1 (stereo not drawn),25µM*,-26%,3%,-19%,>57,4%
COCCn1c(COC)nc2ccccc21,-1%,4%,-4%,0%,>57,4%
O=C(CCN1CCOCC1)Nc1ccc2c(c1)CCC2,25µM*,10%,-9%,3%,>57,1%
Cc1c(N=Cc2nc3ccccc3[nH]2)c(=O)n(-c2ccccc2)n1C,3%,-5%,-6%,?,.,16µM*
CCOc1ccccc1C(=O)Nc1cc(Cl)ccc1O,10µM*,-33%,112%,?,>57,1%
CC1=C(CCC(=O)O)c2cc3nc(cc4[nH]c(cc5[nH]c(cc1n2)c(C)c5C(C)O)c(C)c4C(C)O)C(C)=C3CCC(=O)O (stereo not drawn),-14%,.,.,.,.,.
NC(=O)C[C@@H](N)c1nn[nH]n1,4%[11.4 µM],1%[11.4 µM],4%[11.4 µM],3%[11.4 µM],.,0%[11.4 µM]
CN1CCN(c2ncc3nc(-c4cn(C)c5ccccc45)c(=O)n(CCC#N)c3n2)CC1,?,-37%,i,?,.,1%[11.4 µM]
COc1cc2c(cc1NC(=O)COC(=O)Cn1cnc3ccccc31)oc1ccccc12,8%,-9%,2%,-7%,.,16µM*
Clc1ccc(-c2nnc3ccccn23)cc1,0%,-1%,-12%,-3%,>57,3%
CCOC(=O)c1sc2nc(N3CCOCC3)c3c(c2c1N)CC(C)(C)N(C)C3,-10%,-5%,13µM*,-10%,.,1%
O=C(Nc1ccc2c(c1)OCCO2)C1CCCN1S(=O)(=O)c1ccc(Cl)cc1 (stereo not drawn),2%,7%,-1%,10%,11*,4%
COc1ccc(-c2nc3cnc(N4CCNCC4)nc3n(Cc3cccc(OC)c3)c2=O)cc1,-12%,-3%,178%,-2%,.,0%[11.4 µM]
CCOc1ccc(-c2cc(CCCC(=O)N3CCN(c4ccc(OC)cc4)CC3)no2)cc1,-12%,17%,62%,2%,.,-18%
CCc1cc2cc(C(=O)N3CCN(Cc4ccccc4)CC3)sc2s1,-7%,32µM*,61%,?,.,-22%
O=C(Nc1ccc2c(c1)OCO2)c1cnn2cccnc12,-7%,4%,-28%,2%,i,20µM*
Cn1c(=O)c(-c2cc(F)cc(F)c2)nc2cnc(Nc3ccccc3)nc21,-2%,-4%,6.3µM*,-8%,.,0%[11.4 µM]
CCc1nnc(NC(=O)CSc2nnc(-c3ccccc3O)n2-c2ccc(C)cc2C)s1,?,20µM*,98%,?,>57,1%
C=CCn1c(CCC(=O)O)ccc1-c1ccccc1,-14%,3%,13%,8%,>57,4%

# High-throughput results as filed in PubChem BioAssay.
